Results as given in PubChem BioAssay (Tox21).
The source holds several records for some structures; these can differ, active in one and inactive in another. The source made the active and inactive calls. Entries that show only a call come without a potency. Calls come from the whole dose curve; as a rule, active = well fitted activation curve with a large enough effect in the repeat runs; inconclusive = weak or mixed curves; inactive = flat fitted curve, though single readings scatter.

Assay: A CellTox Green Cytotoxicity Assay to monitor cytotoxicity in HepG2 cells - 0 hour (AID 1224882); note: nearly all actives have a fitted effect of over 35% in size
Details: CellTox Green fluorescence; series mostly up to 76.8 µM
In short: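 Real-time, homogeneous cytotoxicity readout: dead-cell DNA staining by CellTox Green in HepG2 monolayers, fluorescence measured at timed intervals up to 40 h of continuous compound exposure.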
Potency is the fitted concentration of half-maximal effect.

Compound	Potency
Nn1cnnc1	inactive
CCCCC(CC)COC(=O)Cl (stereo unspecified)	inactive
CCCCCCCCOC(=O)c1ccccc1C(=O)OCCCCCCCC	inactive
COC(=O)c1sccc1S(=O)(=O)NC(=O)Nc1nc(C)nc(OC)n1	inactive
COP(=S)(OC)Oc1cc(Cl)c(Cl)cc1Cl	inactive
O=c1oc2ccccc2c(O)c1C(CC(O)c1ccc(-c2ccc(Br)cc2)cc1)c1ccccc1 (stereo unspecified)	inactive
CCC(C)c1cc([N+](=O)[O-])cc([N+](=O)[O-])c1O (stereo unspecified)	inactive
CC(C)=CC1C(C(=O)OCc2coc(Cc3ccccc3)c2)C1(C)C (stereo unspecified)	inactive
N#CC(Br)Br	inactive
CCN(CC)C(=O)/C(Cl)=C(\C)OP(=O)(OC)OC	inactive
CC(C)(c1cc(Cl)c(O)c(Cl)c1)c1cc(Cl)c(O)c(Cl)c1	inactive
CCCCCCOC(=O)c1ccccc1C(=O)OCCCCCC	inactive
Oc1cc(Cl)ccc1Oc1ccc(Cl)cc1Cl	50.1 µM (active) and inactive
O=P(Oc1ccccc1)(Oc1ccccc1)Oc1ccccc1	inactive
Oc1ccc(-c2ccccc2)cc1	inactive
CC(C)(C)c1ccccc1O	inactive
CCCCCCCCCCCOC(=O)c1ccccc1C(=O)OCCCCCCCCCCC	inactive
C[C@]12CCC(=O)C(O)=C1CC[C@@H]1[C@@H]2CC[C@]2(C)C(=O)CC[C@@H]12	inactive
CCCCN(CC)c1c([N+](=O)[O-])cc(C(F)(F)F)cc1[N+](=O)[O-]	inactive
Cc1ccc(OP(=O)(Oc2ccc(C)cc2)Oc2ccc(C)cc2)cc1	inactive
CC(C)Oc1cc(-n2nc(C(C)(C)C)oc2=O)c(Cl)cc1Cl	inactive
